This is part of a sample that, as a whole, favours compounds with a hit. Of some 79,000 tested, about 15% had one in any assay. Values without a mark were called inactive. The source made the active and inactive calls. Cut-off read from the data, not from the text of the source: active = growth inhibition above about 70%; inactive = the rest.
Experiment: NCI Yeast Anticancer Drug Screen. Data for the sgs1 mgt1 strain (AID 161);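 note: 0% = growth of cultures given vehicle only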
Details: S. cerevisiae sgs1 mgt1 strain, at 50.0 µM, active compounds read high
How it was run: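 Mutant yeast exposed to compound; growth scored against vehicle-only wells.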

SMILES | growth inhibition
O=C1C(=O)C(CCCO)(CCCO)CCCCCCCCC1(CCCO)CCCO | 0%
CC(C)(C)C(=O)CC(=O)C(F)(F)C(F)(F)C(F)(F)F.CC(C)(C)C(=O)CC(=O)C(F)(F)C(F)(F)C(F)(F)F.CC(C)(C)C(=O)CC(=O)C(F)(F)C(F)(F)C(F)(F)F.[Er] | 91.2% (active)
CCCCC(CC)COC(=O)c1cc2ccccc2oc1=O (stereo not given) | 68.5%
Nc1ccc(-c2nc3ccccc3s2)cc1I | 87.3% (active)
CN1CCC(CCC(=O)OC(C)(C)C)(CN2c3ccccc3Sc3ccccc32)C1 (stereo not given) | 99.7% (active)
COc1cc(C(=O)C=[N+]=[N-])c([N+](=O)[O-])c(OC)c1OC | 91.8% (active)
COc1ccc(-n2cc(-c3ccc(Cl)cc3)c3c(N)ncnc32)cc1 | 98.2% (active)
COc1ccccc1/C=C1\SC(=S)N(/C=C2\C(=O)Oc3ccccc3C2=O)C1=O | 54.2%
F[Si](c1ccccc1)(c1ccccc1)c1ccccc1 | 32.1%
Cc1c2ccnc(-c3ccc(F)cc3)c2cc2c1[nH]c1ccccc12 | 65.8%
CCN(CC)CCNc1c(OC)cc(C)c2sc3ccccc3c(=O)c12 | 82.8% (active)
O=c1cccc(C2CCc3cc(O)ccc3C2)[nH]1 (stereo not given) | -5.05%
O/N=C1\c2ccccc2-c2ccc(Cl)cc21 | 87.4% (active)
CCCCN(CCCC)CC(O)c1cc(-c2ccc(Cl)cc2)nc2c(Cl)cccc12 (stereo not given) | 99.2% (active)
CN(C)c1ccc(-c2c(C#N)c(S)n(NS(=O)(=O)c3ccccc3)c(=O)c2C#N)cc1 | 61.2%
Clc1ccc2ns[s+]c2c1 | 80.6% (active)
COc1ccc2c(c1)CC/C(=C\c1ccc(OCCN(C)C)cc1)C2=O | 44.8%
CCCCOC(=O)c1cnc[nH]c1=O | 8.15%
COC(=O)c1c(C)cccc1C1CN=NC12Cc1ccc(C)c(C)c1C2=O (stereo not given) | 68.5%
CC1CCN(CCOC(=O)C(c2ccccc2)C2C=CCCC2)C1 (stereo not given) | 51.1%

SMILES | growth inhibition
CNCC(OB(c1ccccc1)c1ccccc1)c1ccccc1 (stereo not given) | 61.7%
O=C1CCC(Cc2ccc(C(F)(F)F)cc2)C(=O)N1 (stereo not given) | 95.8% (active)
CC(C)(Br)C(Br)C(=O)C(Br)C(C)(C)Br (stereo not given) | 63.6%
CCCCCCCCN(CCCCCCCC)CC(O)c1cc2c(c3ccccc13)CCCC2 (stereo not given) | 99.3% (active)
Brc1ccc(CCNCCN2CCCCC2)cc1 | 63.2%
CC(C)=NNc1ncnc2nc[nH]c12 | -28.8%
CC1=C/C(=C\c2ccc([N+](=O)[O-])o2)C(=O)O1 | 99.2% (active)
CCOC(=O)C(=O)Nc1nc2c(s1)C(=O)c1ccccc1C2=O | 96.9% (active)
CC1CC2(C)ON=C(c3ccccc3)N2c2ccccc2S1 (stereo not given) | 82.7% (active)
N#CC(CC(Br)CBr)(c1ccccc1)c1ccccc1 (stereo not given) | 56%
Oc1ccc(-c2ccccc2)cc1Cl | 99.7% (active)
C=CCSc1nc2ccccc2c(=O)n1Cc1ccco1 | 22.4%
CCOC(=O)c1ccc(O)c(OC)c1 | -18.6%
O=C(COc1ccc2ccccc2c1)NC1c2ccccc2Oc2ccccc21 | 69.3%
O=S(=O)(c1ccccc1)n1cc(C[P+](c2ccccc2)(c2ccccc2)c2ccccc2)c2ccccc21 | 99.5% (active)
CC/C(=N\O)c1ccc2cc(Br)c3ccccc3c2c1 | 98.7% (active)
CCOC(=O)C(C)(C)Oc1ccc2c(=O)cc(-c3ccccc3)oc2c1 | 93.4% (active)
CC(O)c1c2ccccc2cc2ccccc12 (stereo not given) | 37.6%
CC(=O)OC1CCC2(C)C(CCC3C4=CCC(C5COC(=O)C5)C4(C)CCC32)C1 (stereo not given) | 84.7% (active)
NC(C(=O)O)C1=CCCCCC1 (stereo not given) | 9.35%

Experiment: NCI Yeast Anticancer Drug Screen. Data for the cln2 rad14 strain (AID 165);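 note: 0% = growth equal to vehicle treated cultures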
Details: S. cerevisiae cln2 rad14 strain, at 5.0 µM (retest, dose inferred, filed as 0.5), active compounds read high
How it was run: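 cln2 rad14 yeast strain; compound exposure; growth inhibition read vs vehicle controls.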

SMILES | growth inhibition
O=C1C(=O)C(CCCO)(CCCO)CCCCCCCCC1(CCCO)CCCO | 6%
CC(C)(C)C(=O)CC(=O)C(F)(F)C(F)(F)C(F)(F)F.CC(C)(C)C(=O)CC(=O)C(F)(F)C(F)(F)C(F)(F)F.CC(C)(C)C(=O)CC(=O)C(F)(F)C(F)(F)C(F)(F)F.[Er] | 40%
CCCCC(CC)COC(=O)c1cc2ccccc2oc1=O (stereo not given) | 5%
Nc1ccc(-c2nc3ccccc3s2)cc1I | 50%
CN1CCC(CCC(=O)OC(C)(C)C)(CN2c3ccccc3Sc3ccccc32)C1 (stereo not given) | -12%
COc1cc(C(=O)C=[N+]=[N-])c([N+](=O)[O-])c(OC)c1OC | 11%
COc1ccc(-n2cc(-c3ccc(Cl)cc3)c3c(N)ncnc32)cc1 | 13%
COc1ccccc1/C=C1\SC(=S)N(/C=C2\C(=O)Oc3ccccc3C2=O)C1=O | -8%
F[Si](c1ccccc1)(c1ccccc1)c1ccccc1 | 0%
Cc1c2ccnc(-c3ccc(F)cc3)c2cc2c1[nH]c1ccccc12 | 7%
CCN(CC)CCNc1c(OC)cc(C)c2sc3ccccc3c(=O)c12 | 1%
O=c1cccc(C2CCc3cc(O)ccc3C2)[nH]1 (stereo not given) | 1%
O/N=C1\c2ccccc2-c2ccc(Cl)cc21 | -4%
CCCCN(CCCC)CC(O)c1cc(-c2ccc(Cl)cc2)nc2c(Cl)cccc12 (stereo not given) | -3%
CN(C)c1ccc(-c2c(C#N)c(S)n(NS(=O)(=O)c3ccccc3)c(=O)c2C#N)cc1 | 50%
Clc1ccc2ns[s+]c2c1 | 21%
COc1ccc2c(c1)CC/C(=C\c1ccc(OCCN(C)C)cc1)C2=O | 8%
CCCCOC(=O)c1cnc[nH]c1=O | 4%
COC(=O)c1c(C)cccc1C1CN=NC12Cc1ccc(C)c(C)c1C2=O (stereo not given) | 1%
CC1CCN(CCOC(=O)C(c2ccccc2)C2C=CCCC2)C1 (stereo not given) | 7%

SMILES | growth inhibition
CNCC(OB(c1ccccc1)c1ccccc1)c1ccccc1 (stereo not given) | 9%
O=C1CCC(Cc2ccc(C(F)(F)F)cc2)C(=O)N1 (stereo not given) | -3%
CC(C)(Br)C(Br)C(=O)C(Br)C(C)(C)Br (stereo not given) | -2%
CCCCCCCCN(CCCCCCCC)CC(O)c1cc2c(c3ccccc13)CCCC2 (stereo not given) | 13%
Brc1ccc(CCNCCN2CCCCC2)cc1 | 45%
CC(C)=NNc1ncnc2nc[nH]c12 | 4%
CC1=C/C(=C\c2ccc([N+](=O)[O-])o2)C(=O)O1 | 97% (active)
CCOC(=O)C(=O)Nc1nc2c(s1)C(=O)c1ccccc1C2=O | -3%
CC1CC2(C)ON=C(c3ccccc3)N2c2ccccc2S1 (stereo not given) | -6%
N#CC(CC(Br)CBr)(c1ccccc1)c1ccccc1 (stereo not given) | 10%
Oc1ccc(-c2ccccc2)cc1Cl | -11%
C=CCSc1nc2ccccc2c(=O)n1Cc1ccco1 | 27%
CCOC(=O)c1ccc(O)c(OC)c1 | -5%
O=C(COc1ccc2ccccc2c1)NC1c2ccccc2Oc2ccccc21 | 98% (active)
O=S(=O)(c1ccccc1)n1cc(C[P+](c2ccccc2)(c2ccccc2)c2ccccc2)c2ccccc21 | 8%
CC/C(=N\O)c1ccc2cc(Br)c3ccccc3c2c1 | -10%
CCOC(=O)C(C)(C)Oc1ccc2c(=O)cc(-c3ccccc3)oc2c1 | 6%
CC(O)c1c2ccccc2cc2ccccc12 (stereo not given) | -32%
CC(=O)OC1CCC2(C)C(CCC3C4=CCC(C5COC(=O)C5)C4(C)CCC32)C1 (stereo not given) | -2%
NC(C(=O)O)C1=CCCCCC1 (stereo not given) | 12%

— PubChem BioAssay (NCI)
